# HT1080NT lethal: qHTS for induction of synthetic lethality in tumor cells producing 2HG: qHTS for the HT-1080-NT fibrosarcoma cell line; HT-1080-NT fibrosarcoma viability, CellTiter-Glo ATP luminescence, 48 h; Potency, µM (highest dose often 46.1 µM), without a hit: at the highest dose activity, negative = less viability, usual class: cytotoxic; hit rate 1.6% among 360,000; AID 686970, 2013;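 note: NT is the 2HG producing partner of a matched IDH1 knockdown line; potency is the fitted concentration of half-maximal effect; 0% = DMSO-treated cells and -100% = media-only wells without cells; nearly all actives have a fitted effect of over 55% in size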
#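 Fibrosarcoma NT cells, 750 per well in 5% FBS RPMI, were exposed to compound for 48 hours. Viability: CellTiter-Glo luminescence.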
# IL1B secr inh: qHTS for Inhibitors of Inflammasome Signaling: IL-1-beta AlphaLISA Primary Screen; THP-1 LPS/ATP IL-1B secretion, AlphaLISA, 16 h; hits give low values; activity change, % at 57.5 µM; hit rate 4.7% among 360,000; AID 743279, 2014; in the data active = activity change below about -50%; inconclusive = mostly about -30% to -49%
#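 THP-1 cells pretreated 1 hr with compounds (up to 57.5 uM final), then stimulated with LPS (250 ng/mL final) plus ATP (1.25 mM final); secreted IL-1B measured by AlphaLISA after 16 hr, decreased signal indicating inhibition.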
# TDP1 cell noCPT: qHTS for Inhibitors of human tyrosyl-DNA phosphodiesterase 1 (TDP1): qHTS in cells in absence of CPT; AID 686978, 2013; Potency, µM (titrated, usually from 46.2 µM), inactives show at the highest dose activity change, negative = growth inhibition, most hits filed as inhibitors; DT40 Tdp1-/- hTDP1 cells, no CPT, ATP luminescence, 48 h; hit rate 15% among 420,000; note: potency is the fitted concentration of half-maximal effect; nearly all actives have a fitted effect of over 55% in size
#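 Camptothecin absent (DMSO only). Human TDP1-complemented DT40 knockout cells, 400 cells/well, 37 °C for minimum 48 hr; ATP measured via CellTiter-Glo, 30 min dark incubation, luminescence.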
# ELG1 DNA repair: qHTS screen for small molecules that inhibit ELG1-dependent DNA repair in human embryonic kidney (HEK293T) cells expressing luciferase-tagged ELG1. HEK293T ELG1-luciferase reporter, luminescence, 16 h; DNA damage induced by 5-fluorouridine. hit rate 2.3% among 330,000. Potency, µM (highest dose often 46.1 µM), for the others: top-dose activity change, negative = inhibition, hits mostly inhibitors; note: potency is the fitted concentration of half-maximal effect; nearly all actives have a fitted effect of over 55% in size
#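 In this reporter screen, reduction of luminescence relative to DMSO vehicle indicated activity. Compounds and 5-fluorouridine were added together to 2,000 cells per well, incubated for 16 hr at 37 °C, then developed with ONE-Glo.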
# DT40 TDP1 CPT: qHTS for Inhibitors of human tyrosyl-DNA phosphodiesterase 1 (TDP1): qHTS in cells in presence of CPT. chicken DT40 Tdp1-/-;hTDP1 cells + 20 nM CPT, ATP luminescence, 48 h. Potency, µM (doses to about 46.2 µM), without a hit: at the top dose activity change, negative = growth inhibition, actives largely listed as inhibitors. hit rate 12% among 420,000. AID 686979, 2013; note: potency is the fitted concentration of half-maximal effect; nearly all actives have a fitted effect of over 55% in size
#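 Chicken DT40 Tdp1-/- cells complemented with human TDP1, 400 cells/well, exposed to compounds plus 20 nM camptothecin for at least 48 h at 37 C; viability read as ATP content by CellTiter-Glo luminescence.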
# HT1080 IDH1KD tx: qHTS for induction of synthetic lethality in tumor cells producing 2HG: qHTS for the HT-1080-IDH1KD cell line; HT-1080 IDH1 knockdown viability, ATP luminescence, 48 h; Potency, µM (titrated, usually from 46.1 µM), without a hit: at the highest dose activity, negative = toxicity, usual class: cytotoxic; hit rate 2% among 360,000; AID 686971, 2013;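 note: potency is the fitted concentration of half-maximal effect; 0% = DMSO wells and -100% = cell-free medium wells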
#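 In this qHTS, HT-1080 cells depleted of IDH1 are exposed for 48 h at 37 °C to compound titrations. Toxicity is scored from CellTiter-Glo luminescence, with DMSO as full viability and medium alone as none.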
# Active calls of the source: *; ? = inconclusive; . = not tested or not shown; [ ] = dose if it differs, or a comment. Shown are actives, neighbours in structure and some others; about 19% of the full set was active somewhere. Unless noted, calls come from the whole dose curve; as a rule, active = well fitted curve in the direction sought with a large enough effect; inconclusive = small, poorly fitted or top-dose-only effect, or another doubt; inactive = no such curve, though single readings can be large; an effect the other way counts as inactive or inconclusive. Unless noted, % is set by controls: 0 for no effect and ±100 for the full control effect.
SMILES,HT1080NT lethal,IL1B secr inh,TDP1 cell noCPT,ELG1 DNA repair,DT40 TDP1 CPT,HT1080 IDH1KD tx
O=C(NCCc1ccccc1)c1ccc2c(c1)S(=O)(=O)c1ccccc1C2=O,-10.6%,-7.0,13µM*,.,?,-25.8%
COC(=O)C1=CN(c2cccc(OCc3ccccc3)c2)C(N)=C(C#N)C1c1ccc(-c2ccccc2)cc1 (stereo not drawn),0.9%,-4.4,-23.2%,.,-10.2%,10.3%
CCc1ccc(NC(=O)C2CCN(C(=O)N3CCOc4ccccc43)CC2)cc1,-2.3%,-4.2,?,-14.8%,25.9µM*,-7.0%
CCc1cccc(C)c1N=Cc1c(O)c2ccccc2oc1=O,?,-1.5,-2.7%,8.9%,-25.1%,?
Cc1cn(C)c(CC(=O)N2CCN(c3ccccc3F)CC2)c1C(=O)O,.,.,-9.2%,.,-20.2%,.
Cc1onc(-c2ccccc2)c1C(=O)Nc1ccc2c(c1)OCCO2,3.1%,23.8,-24.1%,-3.2%,?,6.3%[9.24 µM]
O=C(CSc1nnnn1-c1ccccc1)CC(=O)Nc1ccc(Cl)cc1,?,24.3,?,16.4µM*,?,?
O=C(O)c1ccccc1C(=O)c1ccc(F)c(F)c1,5.7%,0.0,2.8%,.,-4.0%,0.8%
COc1ccc(-c2oc3ncn4nc(-c5ccccc5OC)nc4c3c2-c2ccc(OC)cc2)cc1,.,.,-16.4%,.,-1.4%,.
CCN(CC(=O)Nc1ccc(NC(C)=O)cc1)C(=O)c1ccccc1CCc1ccccc1,-6.7%,-11.8,?,-9.6%,?,-11.9%
COc1ccc(-n2c(-c3ccc(F)cc3)cnc2SCC(=O)NCc2ccco2)cc1,1.5%,?,-29.7%,14.2%,-17.9%,-15.0%
O=C(NCCN1CCC(n2c(=O)[nH]c3ccccc32)CC1)c1cccc(F)c1,13.2%,-73.9*,-23.2%,.,-29.0%,-10.3%
CCOC(=O)c1cc(S(=O)(=O)N2CCc3ccccc32)cn1C,-0.3%,8.7,2.31µM*,?,?,0.0%
O=C1Cc2ccccc2C(=O)N1c1ccc(F)cc1Cl,22.3%,-8.9,16.4µM*,-0.6%,?,16.2%
CN(C)S(=O)(=O)c1ccc(C(=O)Nc2nnc(SCc3ccccc3)s2)cc1,5.5%,25.1,15.5%,4.3%,-2.8%,12.6%
CCN(c1ccccc1)S(=O)(=O)c1ccc(C(=O)NCCCn2ccnc2)cc1,0.4%,-2.1,-26.2%,-11.1%,-23.3%,6.8%
COc1ccc(-c2c(-c3cc(OC)cc(OC)c3)sc3ccc(OC)cc23)cc1,-0.7%,-11.8,-10.4%,?,-28.0%,-2.6%
COc1ccccc1-c1nnc(SCC(=O)NC2CCCCC2)o1,-2.6%,-13.7,?,17.1%,?,-0.6%
Oc1ccccc1OCCOc1ccccc1OCCOc1ccccc1O,-12.0%,?,20.6µM*,?,?,-8.8%
CCOc1ccccc1CNC(=O)c1ccc(NC(=O)N2CC(C)Sc3ccccc32)cc1 (stereo not drawn),.,.,7.31µM*,.,13µM*,.
CCCNC(=O)C1(C)CCN(CCS(=O)(=O)c2ccc(C)cc2)C1 (stereo not drawn),-7.3%,-2.2,-21.3%,.,-15.9%,-1.7%
O=C(NCc1cccnc1)c1cccc(S(=O)(=O)Nc2cccc(Cl)c2)c1,-9.0%,2.9,?,-10.2%,?,-9.9%
Cn1c(=O)c2cc(NC(=O)CC(C)(C)C)ccc2n1-c1ccccc1F,?,-20.0,23.1µM*,.,?,21.8%
CCOc1ccc(OCC)c(S(=O)(=O)n2cnc(C)c2)c1,-2.4%,7.3,1.9%,-10.0%,1.0%,0.3%
CN(Cc1ccc(F)cc1)C(=O)c1cccc(S(=O)(=O)N2CCN(c3ccc(F)cc3)CC2)c1,?,-57.8*,14.6µM*,?,16.4µM*,-15.9%
SMILES,HT1080NT lethal,IL1B secr inh,TDP1 cell noCPT,ELG1 DNA repair,DT40 TDP1 CPT,HT1080 IDH1KD tx
Cc1cccc(C)c1NC(=O)C(=O)NCC1CCCN1S(=O)(=O)c1cccs1 (stereo not drawn),0.8%,27.0,11.6µM*,?,?,0.1%
COC(=O)C(c1ccccc1)N(Cc1cccc(CN(C(C(=O)OC)c2ccccc2)S(C)(=O)=O)c1)S(C)(=O)=O (stereo not drawn),9.3%,12.5,16.4µM*,-14.2%,?,5.1%
CCCCN(CCCC)S(=O)(=O)c1ccc(C(=O)Nc2nnc(CSC)o2)cc1,-10.7%,63.1,9.2µM*,-2.6%,14.6µM*,?
COc1ccccc1-c1nnc(SCC(=O)c2ccc(C3CCCCC3)cc2)n1Cc1ccco1,?,-18.6,23.1µM*,-16.2%,23.1µM*,?
O=[N+]([O-])c1ccc(N/N=C2/CCCCC2c2ccccn2)cc1 (stereo not drawn),14.3%,-13.8,-25.0%,-5.5%,-26.8%,0.92µM*
COc1ccc(/C=C/C(=O)OCC(=O)NC2CC2)c(OC)c1,11.1%,-18.7,2.2%,13.2%,?,6.6%
COc1cccc(Cn2c(=O)c3[nH]cnc3n(-c3ccccc3C)c2=O)c1,6.0%,-3.3,?,14.8%,-28.9%,-5.6%
COc1cccc(C(C(=O)NC2CCCC2)N2CCN(c3cc(C)nc4ccccc34)CC2)c1OC (stereo not drawn),-11.3%,-19.8,20.6µM*,.,23.1µM*,-3.9%
O=C(c1ccco1)N1CCN(c2nc3ccc(Cl)cc3s2)CC1,.,.,23.1µM*,.,?,.
Oc1ccc(C(c2nnnn2CCc2ccccc2)N2CCN(c3nc4ccccc4s3)CC2)cc1 (stereo not drawn),6.6%,-50.0*,13µM*,?,16.4µM*,-2.8%
Nc1nonc1-n1nnc(C(=O)N/N=C/c2cccnc2)c1CSC1=NCCS1,?,.,?,-15.1%,-4.4%,?
CCCCCc1ccc(-c2cn(Cc3ccc4c(c3)C(=O)c3ccccc3C4=O)nn2)cc1,.,.,-2.0%,.,-2.1%,.
COc1ccc(-n2nc(C(=O)NCc3ccco3)c3c4ccccc4n(C)c3c2=O)cc1Cl,-0.7%,44.3,10.3µM*,?,?,-15.7%
Cc1cccc(-c2cccc(NC(=O)C3CCCN(Cc4cccnc4)C3)c2)c1 (stereo not drawn),?,0.0,?,?,?,?
COc1cccc2cc(-c3cn4cccc(C)c4n3)c(=O)oc12,?,-1.1,?,.,-28.0%,21.9%
Oc1ccc([C@@H]2CNCCc3c2cc(O)c(O)c3Cl)cc1,.,.,29.9µM*,.,?,.
CC(C)(C)OC(=O)C[C@H]1C/C=C\C[C@H](CC(=O)N[C@H](CO)Cc2ccccc2)C(=O)N[C@H](Cc2ccccc2)COC1=O,0.6%,-57.9*,23.1µM*,?,23.1µM*,1.4%

# From PubChem BioAssay
